From PubChem BioAssay AID504832 (National Center for Advancing Translational Sciences (NCATS), 2011) come the findings set out here.

The structures appear in SMILES notation. Several values for one entry are separate records, joined by “and”; a condition that tells them apart may be missing. Identical values can stand only once. In all, about 310,000 compounds went through this assay and about 18,000 (5.8%) were called active. Entries that show only a call come without a potency. Not shown: some 22% with an inconclusive outcome. The sample holds actives, similar compounds and a random draw of the others, so the mix is not that of the screen. Calls follow the shape of the dose curve; as a rule, active = well fitted inhibition curve with a large enough effect; inconclusive = small, poorly fitted or top-dose-only effect, or another doubt; inactive = no such curve, though single readings can be large or run the other way. Some compounds were tested as several samples or in several runs, with calls that do not always agree.
Potency is read from the fitted curve at half-maximal effect.

The assay in a line: Primary qHTS for delayed death inhibitors of the malarial parasite plastid, 48 hour incubation. The note with it: P. falciparum luciferase growth in erythrocytes; series mostly up to 28.7 µM. The gist of the method:
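Compounds are pin-transferred into medium, infected erythrocytes (2% hematocrit, 0.1% parasitemia final) are added, and plates sit one parasite generation at 37 C in 5% CO2. Detection reagent is then added and luminescence measured.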
As to `O=C(COc1ccc(Cl)cc1)Nc1ccc2c(c1)OCO2`, the Potency entry is “inactive”.

For the compound `Cc1cccc(NC(=O)CSc2nnc(-c3ccco3)o2)c1`, the Potency result is “inactive”.

Take `CCOc1ccc(/C=N/NC(N)=S)cc1`: the Potency entry is “inactive”.

For the compound `CCc1ccc(NC(=O)CN2CCC(C(=O)c3ccc(OC)cc3)CC2)cc1`, the Potency result is “inactive”.

Take `Cc1cc(C)c2nc(N3CCC(C(=O)NCCN4CCOCC4)CC3)sc2c1`: the Potency entry is “inactive”.

`O=C(COC(=O)c1ncc(Cl)c(Cl)c1Cl)NCc1ccccc1`: the Potency entry is “inactive”.

Take `O=C1CCC(C(=O)N2CCCCO2)CN1Cc1cccc(C(F)(F)F)c1` (stereo not given): the Potency entry was “inactive”.

As to `O=C(COC(=O)Cc1ccccc1F)NCCc1ccccc1`, the Potency result is “inactive”.

Turning to `O=C(Nc1cccc(Cl)c1)OCc1ccccn1`, the Potency entry was “inactive”.

Turning to `N=c1n(CCc2ccccc2)c2ccccc2n1Cc1ccccc1F`, the Potency was 9.28 µM (active).

Regarding `Cc1ccc(C(=O)N/C(=C\c2cn(C)c3ccccc23)C(=O)N2CCN(C)CC2)cc1`, the Potency entry was “inactive”.

For `CCCCN(CC(=O)Nc1cccc(S(=O)(=O)N2CCCC2)c1)Cc1nc2ccccc2c(=O)[nH]1`, the Potency was 3.7 µM (active).

Turning to `CSCCC(NC(=O)c1ccco1)C(=O)Nc1cc(C)ccn1` (stereo not given), the Potency result was “inactive”.

With `O=C(/C=C/c1ccc(Cl)c([N+](=O)[O-])c1)c1cccnc1`, the Potency result is “inactive”.

In the case of `Cc1ccc(Nc2nnc(SCc3ccccc3)s2)cc1`, the Potency result is “inactive”.

For `CC(CC(=O)O)C(=O)c1ccc(Cl)c([N+](=O)[O-])c1` (stereo not given), the Potency entry is “inactive”.

For the compound `CC(=O)Nc1ccc(S(=O)(=O)N2CCN(CCCOc3cc(C)ccc3C)CC2)cc1`, the Potency was 7.38 µM (active).

Turning to `O=C(NCCN1CCN(C(=O)c2cccc([N+](=O)[O-])c2)CC1)C(=O)NCc1ccc(Cl)cc1`, the Potency entry was “inactive”.

As for `COc1cccc(C(=O)Nc2ccc(N3CCN(C(=O)c4ccco4)CC3)cc2)c1`, the Potency entry was “inactive”.

Turning to `CCOC(=O)C1CCN(Cc2c(C(=O)N3CCOCC3)nc3c(C)cccn23)CC1`, the Potency entry is “inactive”.

In the case of `O=C(CCc1ccccc1)Nc1cccc(-c2nnc(-c3ccco3)o2)c1`, the Potency was 10.4 µM (active).

With `CC(C)=CCc1c(O)c(CC=C(C)C)c2occ(-c3ccc(O)cc3)c(=O)c2c1O`, the Potency was 2.94 µM (active).

Take `CC1CCN(C(=O)/C(=C\c2ccccc2F)NC(=O)c2ccccc2)CC1`: the Potency entry is “inactive”.

In the case of `COc1ccc(/C=C/C(=O)Nc2ccc3c(c2)OCCO3)cc1OC`, the Potency entry is “inactive”.

As to `Brc1ccccc1CN1CCC(Cc2ccccc2)CC1`, the Potency entry was “inactive”.

Take `Cc1cc(/C=N/NC(=O)c2cccnc2)c(C)n1CC(C)C`: the Potency entry was “inactive”.

On to `CCCOC1CCCN(C(=O)c2cc(COc3cncc(Cl)c3)on2)C1` (stereo not given), for which the Potency result is “inactive”.

As for `O=C(O)CSc1c2c(nc3cc(C(=O)Nc4cccc(C(F)(F)F)c4)ccc13)CCCC2`, the Potency result was “inactive”.

Turning to `CCn1nc(C)c(NC(=O)/C=C/c2ccc(OC)c(COc3ccc(Br)cc3)c2)c1C`, the Potency was 8.28 µM (active).

Take `COc1ccc(CNC(=O)C2CCN(C(=O)c3ccco3)CC2)cc1`: the Potency entry is “inactive”.

In the case of `CCOC(=O)N1CCN(C(=O)c2cn(C)c3ccc(S(=O)(=O)N4CCCC4)cc3c2=O)CC1`, the Potency entry was “inactive”.

Turning to `COc1ccccc1N1CCN(/N=C/c2ccc(O)cc2O)CC1`, the Potency entry was “inactive”.

On to `COc1ccc(NS(=O)(=O)c2ccc(N3CCN(CCO)CC3)c([N+](=O)[O-])c2)cc1`, for which the Potency result was “inactive”.

With `COc1ccc(C(=O)COC(=O)Cn2cnc3c2c(=O)n(C)c(=O)n3C)c(OC)c1`, the Potency result is “inactive”.

For `NNC(=O)c1nnn(-c2nonc2N)c1CN1CCCC1`, the Potency result is “inactive”.

As to `CCOC(=O)c1nnn(-c2nonc2-n2cccc2)c1CN1CCOCC1`, the Potency was 7.38 µM (active).

In the case of `COC(=O)c1ccc(/C=N/NC(=O)C(=O)N2CCCCCC2)cc1`, the Potency entry was “inactive”.

With `CCOc1ccc(NC(=O)NNC(=O)c2ccc(Cl)cc2Cl)cc1`, the Potency entry was “inactive”.

In the case of `O=C(Nc1cccc(OCC(=O)N2CCOCC2)c1)C1CCCCC1`, the Potency result was “inactive”.

Regarding `Fc1ccccc1Cn1cnc(NC(=S)NCCc2ccccc2)n1`, the Potency entry is “inactive”.

Regarding `Cc1ccc(CNC(=O)CCS(=O)(=O)c2ccc3c(c2)CC(C)N3C(=O)C2CC2)o1` (stereo not given), the Potency was 10.4 µM (active).

For the compound `Cc1ccc(/C=N/NC(=O)CNC(=O)COc2ccccc2)o1`, the Potency entry is “inactive”.

With `CCOC(=O)C1(Cc2cccc(OC)c2)CCN(Cc2csc(C(C)=O)c2)CC1`, the Potency result is “inactive”.

`CCOC(=O)N/N=C/c1cccnc1`: the Potency result was “inactive”.

With `Cc1sc2ncnc(N3CCC(C(=O)Nc4nc5ccc(Cl)cc5s4)CC3)c2c1C`, the Potency result is “inactive”.

For `CNCC[C@H](Oc1ccc(C(F)(F)F)cc1)c1ccccc1`, the Potency is 10.4 µM (active).

In the case of `COC(=O)c1ccc(OCC(O)CN(CCO)CC(O)Cn2ccc3ccccc32)cc1` (stereo not given), the Potency result was “inactive”.

As for `c1ccc(-c2nnc(N3CCOCC3)c3ccccc23)cc1`, the Potency entry was “inactive”.

Regarding `COc1ccc(/C=C/C(=O)NC(=S)N2CCCC(C(N)=O)C2)cc1` (stereo not given), the Potency result is “inactive”.

Consider `Cc1ccc(CN2CCCC(C(=O)c3ccc4c(c3)OCO4)C2)cc1C` (stereo not given), for which the Potency entry is “inactive”.

Turning to `COc1ccc(C(CCN(Cc2ccc(OC)c(OC)c2)C(=O)CCl)c2ccccc2)cc1` (stereo not given), the Potency was 2.94 µM (active).

`COc1ccc(N2CCN(S(=O)(=O)c3cc(Br)cnc3N)CC2)cc1`: the Potency entry was “inactive”.

As for `COc1ccc(CCNCC(O)Cn2ccc3ccccc32)cc1OC` (stereo not given), the Potency was 10.4 µM (active).

For `O=C(CN1C(=O)CC(c2ccccc2)=Nc2ccccc21)NC1CCCCC1`, the Potency is 9.28 µM (active).

Take `CCOC(=O)CN1C(=O)N[C@@H](c2ccc(Br)cc2)C(C(C)=O)=C1C`: the Potency entry was “inactive”.

As for `CCC(c1nnnn1Cc1ccco1)N(CCc1ccccc1)Cc1cc2ccc(OC)cc2[nH]c1=O` (stereo not given), the Potency is 5.86 µM (active).

As for `Cc1ccc2nc(C)c3c(c2c1)N(c1ccccc1)CC3`, the Potency was 5.86 µM (active).

As to `CC(C(=O)N1CCN(c2ccccc2F)CC1)c1ccc([N+](=O)[O-])cc1` (stereo not given), the Potency entry was “inactive”.

As for `O=C(N/N=C/c1ccccn1)c1cccnc1`, the Potency entry is “inactive”.

Regarding `CCOC(=O)C1=C(C)NC(=S)NC1c1cccs1` (stereo not given), the Potency result is “inactive”.

On to `CCN(CC)CCOC(=O)c1ccc(NC(=O)CNC(=O)c2ccccc2)cc1`, for which the Potency entry is “inactive”.

As for `COc1ccc(NS(=O)(=O)c2cc(NC(=O)/C=C/c3cc(OC)c(OC)c(OC)c3)ccc2N2CCCCC2)cc1`, the Potency was 1.17 µM (active).

With `Cc1ccc(C)c(S(=O)(=O)N2CCN(CC(=O)Nc3ccc([N+](=O)[O-])cc3)CC2)c1`, the Potency entry is “inactive”.

Turning to `COc1cc(Br)c(-c2sc(Nc3ccccc3)n[n+]2-c2ccccc2)cc1OC`, the Potency entry was “inactive”.

In the case of `Cc1ccccc1NC(=O)Cn1cc(C(=O)C2CC2)c2ccccc21`, the Potency result is “inactive”.

Consider `CCN(CC(=O)Nc1c(F)cccc1F)C(=O)C1CCC1`, for which the Potency result is “inactive”.

`CCc1ccc(OCC2c3cc(OC)c(OC)cc3CCN2C(C)=O)cc1` (stereo not given): the Potency entry is “inactive”.

For the compound `O=C(NCc1ccncc1)NC12CC3CC(CC(C3)C1)C2`, the Potency result is “inactive”.

Turning to `COCCOC(=O)C1=C(C)N=c2s/c(=C\c3cccs3)c(=O)n2C1c1cccs1` (stereo not given), the Potency is 4.15 µM (active).

For the compound `Nc1c(C(=O)Nc2ccc3c(c2)OCCO3)nnn1Cc1ccccc1`, the Potency entry is “inactive”.

In the case of `COc1ccc(S(=O)(=O)NNC(=O)Nc2ccc(C)cc2)c(OC)c1`, the Potency entry was “inactive”.

For `O=C(Nc1ccccc1N1CCOCC1)c1ccc(OCc2cscn2)cc1`, the Potency entry is “inactive”.

Regarding `CC(=O)c1cc(-c2ccccc2)n(CC(=O)NC2CCCCC2)c1C`, the Potency result was “inactive”.

For the compound `COc1cc(S(=O)(=O)N2CCN=C2c2ccccc2)ccc1Cl`, the Potency result is “inactive”.

With `CCOC(=O)C1=C(C)N=C2c3ccccc3C(=O)C2C1c1ccc(Br)cc1` (stereo not given), the Potency is 9.28 µM (active).

For the compound `COc1cc2c(C(=O)N(C)c3cc(Cl)ccc3OC)cn(C)c(=O)c2cc1OC`, the Potency result is “inactive”.

Regarding `Cc1cc(C(=O)N/N=C/c2ccccn2)c2ccccc2n1`, the Potency result is “inactive”.

In the case of `Cc1ccc(C(=O)NCC(=O)OCc2nnc(-c3ccccc3)o2)cc1`, the Potency entry is “inactive”.

As to `COCCCN1C(=O)c2ccc(C(=O)OCC(=O)NCc3ccccc3OC)cc2C1=O`, the Potency result is “inactive”.

As for `CC1CCN(C(=O)Cn2cc(C(=O)c3ccco3)c3ccccc32)CC1`, the Potency is 9.28 µM (active).

For `Cc1n[nH]c(=O)c2c(NC(=O)CSc3cc(Cl)ccc3Cl)oc(C)c12`, the Potency entry is “inactive”.

Regarding `CCCCCCCCC(=O)NCCOc1ccccc1`, the Potency entry is “inactive”.

For the compound `Fc1ccccc1C(c1nnnn1Cc1ccc2c(c1)OCO2)N1CCN(Cc2ccccc2)CC1` (stereo not given), the Potency was 6.57 µM (active).

In the case of `CCN(CC(=O)Nc1ccccc1C(F)(F)F)C(=O)CSCc1c(C)noc1C`, the Potency entry was “inactive”.

`COCCOC1CCN(C(=O)c2ccc(OC)c(OC3CCN(C(C)C)CC3)c2)CC1`: the Potency result is “inactive”.

As for `CN(C(=O)CN(CCO)CC(=O)N(C)C(C)(C)Cc1ccccc1)C(C)(C)Cc1ccccc1`, the Potency entry is “inactive and 9.28 µM (active)”.

Take `CC(CN1CCCCC1)c1ccccc1` (stereo not given): the Potency entry is “inactive”.

As to `CSc1ccccc1NC(=O)COC(=O)CCCOc1ccc(C)cc1`, the Potency result was “inactive”.

In the case of `CC[C@]1(O)CC2CN(CCc3c([nH]c4ccccc34)[C@@](C(=O)OC)(c3cc4c(cc3OC)N(C=O)[C@H]3[C@@](O)(C(=O)OC)[C@H](OC(C)=O)[C@]5(CC)C=CCN6CC[C@]43[C@@H]65)C2)C1` (stereo not given in full), the Potency is 0.147 µM (active).

As for `O=C(Nc1cc(-c2nc3ncccc3o2)ccc1Cl)c1ccco1`, the Potency entry is “inactive”.

Take `Cc1cccc(C)c1NC(=O)CSc1nnc(-c2ccccc2)n1Cc1ccc2c(c1)OCO2`: the Potency entry was “inactive”.

Regarding `Cc1ccc(C(=O)N/C(=C/c2cccs2)C(=O)N2CCCCC2)cc1`, the Potency entry was “inactive”.

As to `COCCN(CCOC)c1nc(N)c2c(N)nc3c(c2c1C#N)CC(=O)N3Cc1ccc(Cl)cc1`, the Potency is 1.65 µM (active).

Consider `CN(Cc1ccccc1)C(=O)CCc1ccccc1`, for which the Potency result was “inactive”.

Regarding `O=c1cc(CO)oc(CN2CCC(Cc3ccccc3)CC2)c1O`, the Potency entry was “inactive”.

On to `O=C(NC1CCCCC1)n1c(=O)oc2cc(S(=O)(=O)N3CCCCC3)ccc21`, for which the Potency entry is “inactive”.

As to `Cc1cccc(NC(=O)NC2(C)CCS(=O)(=O)C2)c1` (stereo not given), the Potency result is “inactive”.

Consider `Cc1cccc(NS(=O)(=O)c2ccc(C(=O)NCC(C)(C)N3CCOCC3)cc2)c1C`, for which the Potency result was “inactive”.

As to `CCOC(=O)c1cnc(-n2nc(C)cc2C)nc1-n1nc(C)cc1C`, the Potency entry is “inactive”.

`COc1ccccc1CNC(=O)COC(=O)CNS(=O)(=O)c1ccc(NC(C)=O)cc1`: the Potency result is “inactive”.
